TDP1 inh: qHTS Assay for Inhibitors of Tyrosyl-DNA Phosphodiesterase (TDP1); Tyrosyl-DNA phosphodiesterase 1 (Homo sapiens), Q9NUW8; recombinant TDP1, AlphaScreen DNA substrate cleavage; Potency, µM (series often up to 130 µM), for the others: top-dose activity change, negative = inhibition, hits mostly inhibitors; actives 0.28% (n = 350,000); also: potency is read from the fitted curve at half-maximal effect; nearly all actives have a fitted effect of over 40% in size
Target sequence (Q9NUW8 whole entry, looked up): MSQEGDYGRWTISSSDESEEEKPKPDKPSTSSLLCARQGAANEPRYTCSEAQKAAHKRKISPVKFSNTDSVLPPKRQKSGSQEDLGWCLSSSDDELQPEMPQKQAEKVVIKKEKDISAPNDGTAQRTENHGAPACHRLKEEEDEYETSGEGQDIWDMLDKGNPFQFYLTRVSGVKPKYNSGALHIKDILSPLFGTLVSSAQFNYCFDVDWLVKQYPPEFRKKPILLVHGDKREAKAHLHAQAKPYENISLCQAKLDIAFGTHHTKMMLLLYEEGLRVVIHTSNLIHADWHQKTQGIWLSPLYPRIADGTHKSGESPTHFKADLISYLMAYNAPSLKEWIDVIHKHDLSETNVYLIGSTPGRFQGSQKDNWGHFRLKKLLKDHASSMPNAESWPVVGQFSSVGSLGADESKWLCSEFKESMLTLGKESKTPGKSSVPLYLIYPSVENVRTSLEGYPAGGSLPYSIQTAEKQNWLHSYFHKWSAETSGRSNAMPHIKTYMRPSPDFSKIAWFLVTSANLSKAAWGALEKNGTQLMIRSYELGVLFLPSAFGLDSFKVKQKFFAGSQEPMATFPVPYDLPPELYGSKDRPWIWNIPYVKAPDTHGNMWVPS
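Steps: enzyme plus compound, 15 min RT; add biotin/phosphotyrosine-FITC oligonucleotide (15 nM final), react 5 min; add donor/acceptor beads (10 ug/ml final), 10 min; read AlphaScreen. Tdp1 at 1 nM final.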
IL1B secr inh: qHTS for Inhibitors of Inflammasome Signaling: IL-1-beta AlphaLISA Primary Screen | actives 4.7% (n = 360,000) | THP-1 LPS/ATP IL-1B secretion, AlphaLISA, 16 h; hits give low values | AID 743279, 2014 | activity change, % at 57.5 µM; in the data active = activity change below about -50%; inconclusive = mostly about -30% to -49%
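THP-1 cells pretreated 1 hr with compounds (up to 57.5 uM final), then stimulated with LPS (250 ng/mL final) plus ATP (1.25 mM final); secreted IL-1B measured by AlphaLISA after 16 hr, decreased signal indicating inhibition.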
TDP1 cell CPT: qHTS for Inhibitors of human tyrosyl-DNA phosphodiesterase 1 (TDP1): qHTS in cells in presence of CPT. chicken DT40 Tdp1-/-;hTDP1 cells + 20 nM CPT, ATP luminescence, 48 h. Potency, µM (titrated, usually from 46.2 µM), for the others: at the highest dose activity change, negative = growth inhibition, hits mostly inhibitors. actives 12% (n = 420,000); also: potency is read from the fitted curve at half-maximal effect; nearly all actives have a fitted effect of over 55% in size
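Chicken DT40 Tdp1-/- cells stably complemented with human TDP1 were seeded at 400 cells/well in medium containing 20 nM camptothecin, exposed to pin-transferred compounds, and grown at 37 °C for at least 48 hr. Viability was read as ATP luminescence.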
ELG1 DNA repair: qHTS screen for small molecules that inhibit ELG1-dependent DNA repair in human embryonic kidney (HEK293T) cells expressing luciferase-tagged ELG1 | Potency, µM (series often up to 46.1 µM), for inactives: at the top dose activity change, negative = inhibition, hits mostly inhibitors | HEK293T ELG1-luciferase reporter, luminescence, 16 h; DNA damage induced by 5-fluorouridine | actives 2.3% (n = 330,000) | AID 504467, 2011; also: potency is read from the fitted curve at half-maximal effect; nearly all actives have a fitted effect of over 55% in size
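Step one: seed 2,000 cells per well. Step two: pin-transfer compound or DMSO alongside 5-fluorouridine. Step three: incubate 16 hr, 37 °C, 5% CO2. Step four: add ONE-Glo, wait 30 min, read luminescence.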
DT40 TDP1 no CPT: qHTS for Inhibitors of human tyrosyl-DNA phosphodiesterase 1 (TDP1): qHTS in cells in absence of CPT. DT40 Tdp1-/- hTDP1 cells, no CPT, ATP luminescence, 48 h. Potency, µM (highest dose often 46.2 µM), inactives show at the highest dose activity change, negative = growth inhibition, actives largely listed as inhibitors. actives 15% (n = 420,000); also: potency is read from the fitted curve at half-maximal effect; nearly all actives have a fitted effect of over 55% in size
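Compound effects on proliferation are scored in DT40 Tdp1-/-;hTDP1 cells in the absence of CPT. ATP levels (CellTiter-Glo luminescence) are recorded after a ≥48 hr, 37 °C incubation.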
Giardia killer: Small Molecules that selectively kill Giardia lamblia: qHTS; Giardia lamblia trophozoite viability; actives 0.15% (n = 340,000); activity change, % at 7.66 µM, hits read low; in the data active = activity change below about -80%; inconclusive = between about -30% and that limit;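 also: parasites exposed to compound for two days anaerobically before the ATP read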
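Luminescent ATP signal served as the viability read-out, measured 15-30 min after adding ATP detection reagent to trophozoites that had been incubated with compounds for 48 hrs at 37 deg C anaerobically at 100 cells/well.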
The depositor's hits bear a star; ? = inconclusive; . = no result given; [ ] = another dose, or the depositor's remark. An excerpt weighted towards active compounds, which were near 19% of everything screened. Unless noted, calls follow the shape of the dose curve; as a rule, active = well fitted curve in the direction sought with a large enough effect; inconclusive = small, poorly fitted or top-dose-only effect, or another doubt; inactive = no such curve, though single readings can be large; an effect the other way counts as inactive or inconclusive. % is scaled to controls: 0 for no effect and ±100 for the full control effect.

SMILES	TDP1 inh	IL1B secr inh	TDP1 cell CPT	ELG1 DNA repair	DT40 TDP1 no CPT	Giardia killer
O=C(Cn1cnc([N+](=O)[O-])n1)N/N=C/c1ccccc1O	7%	166	16µM*	-23%	16µM*	4
COc1cc(C(CCN2CCCCC2)c2c(OC)cc(OC)c3c(C)cc(=O)oc23)cc(OC)c1OC (centres undefined)	5%	12	10µM*	?	10µM*	6
CCOC(=O)[C@]12CCCC=C1N(Cc1ccc3c(c1)OCO3)C(=O)[C@H](CC(=O)NCc1ccc(OC)c(OC)c1)C2	.	-5	?	.	?	.
Cc1ccccc1-c1cc(C(=O)Nc2sc(C(=O)OC(C)C)c(C)c2C#N)c2ccccc2n1	12%	-27	23µM*	23µM*	21µM*	-6
C=CCCN(Cc1ccccc1)S(=O)(=O)c1cc(Br)ccc1Br	-17%	16	?	-13%	15µM*	-5
Cc1ccc(CNC(=O)[C@H](C)N2C(=O)N3CCc4c([nH]c5ccccc45)[C@@]3(C)C2=O)cc1	.	37	?	?	?	-9
Cc1ccc(S(=O)(=O)N2CCN(c3ccc(C(=O)N4CCOCC4)cc3[N+](=O)[O-])CC2)cc1	4%	-4	18µM*	18µM*	12µM*	-9
Cc1cc(C)n(-c2cc(N3CCN(S(=O)(=O)c4ccc(C)c(C)c4)CC3)ccc2[N+](=O)[O-])n1	6%	-2	21µM*	?	?	15
Cc1ccccc1NC(=O)c1ccc(F)c(S(=O)(=O)N2CCN(c3ccccn3)CC2)c1	4%	-23	28µM*	23µM*	11µM*	3
Cc1cc(F)ccc1S(=O)(=O)N1CCCCC1CCNC(=O)C(=O)NCc1ccccn1 (centres undefined)	12%	0	?	0%	16µM*	-9
COc1cccc(CN(C)C(=O)c2[nH]c(C)c(C(C)=O)c2C)c1OC	.	53	18µM*	?	12µM*	-10
Cc1cc(Cl)ccc1NC(=S)NCC(O)c1ccccc1 (centres undefined)	.	-9	?	25%	?	2
CC(C)(C)c1ccc(-c2nc3c(C#N)c(-c4ccc5c(c4)OCO5)ccn3n2)cc1	2%	41	18µM*	5%	13µM*	10
CC1(C)Cc2c(sc3nc(=S)[nH]c(N)c23)CO1	-2%	.	.	21%	.	.
Cc1ccc(C(=O)NCC(=O)OCCOc2ccccc2Cl)cc1	-2%	45	8%	?	6%	33
COc1ccc(/C(C#N)=C/c2c(-c3ccc(Cl)cc3)nc3c(C)cccn23)cc1	-3%	30	?	-13%	18µM*	9
CC1CCC(NC(=O)c2ccc(CS(=O)(=O)c3ccc(Cl)cc3)o2)CC1 (centres undefined)	3%	.	18µM*	.	18µM*	.
Cc1ccc(NC(=O)C2CCN(S(=O)(=O)c3ccc4c(c3)NC(=O)CO4)CC2)cc1	2%	-7	3%	-4%	?	-20
Cc1ccc(O)c(C(=O)CC(=O)c2ccc(C(C)(C)C)cc2)c1	.	31	7.3µM*	-9%	4.6µM*	9
CCN(CC)c1ccc(NC(=O)c2sc3ccccc3c2Cl)cc1	7%[12.3 µM]	.	21µM*	.	21µM*	.
Cc1cc(OCC(=O)Nc2cccc(S(=O)(=O)NC3=NCCCCC3)c2)ccc1Cl	5%	?	?	-17%	2.6µM*	-8
O=C1CCC[C@@H]2CC(N(Cc3cc4ccccc4s3)c3ccccc3)C[C@@H]3CCN1[C@H]23 (some centres undefined)	.	.	15%	.	-2%	.
CCOC(CCNC(=O)c1cn(C)c(=O)c2c1c1ccccc1n2C)OCC	.	17	?	3%	?	?
COc1ccc2sc(-c3ccc(N(C)C)cc3)c(C#CC(C)(C)O)c2c1	0%	17	8.2µM*	0%	8.2µM*	-29
NC(=O)OC[C@@H]1[C@H](NC(=O)/C(=N\OCC(=O)O)c2csc(N)n2)C(=O)N1S(=O)(=O)O	.	.	0%	.	-13%	.
SMILES	TDP1 inh	IL1B secr inh	TDP1 cell CPT	ELG1 DNA repair	DT40 TDP1 no CPT	Giardia killer
COc1ccc(-c2nc3ccccn3c2NC2CCCCC2)cc1SC1CCCCC1	1%	-75*	?	?	16µM*	18
COc1ccc(CCNC(=O)C2CCN(Cc3nc(-c4ccc(Cl)cc4)oc3C)CC2)cc1OC	.	20	-15%	.	?	14
CCOc1cc2c(cc1O)C(=NO)CC1C2CCC2(C)C(O)CCC12 (centres undefined)	.	-1	0.18µM*	.	0.052µM*	0
CCNS(=O)(=O)c1ccc(S(=O)(=O)N(Cc2ccccn2)C2CCCCC2)cc1	3%	-10	-29%	-6%	-26%	3
Cc1c(C)c2c(OCC(=O)Nc3cccnc3)cc3c(c2oc1=O)CCC(C)(C)O3	.	-23	-19%	0%	-25%	-3
COc1ccc(/C=C/CN2CCN(Cc3ccccc3)C(CCO)C2)cc1 (centres undefined)	.	-8	-7%	-4%	-22%	-13
CCOC(=O)Cc1csc(NC(=O)Nc2ccc(OC(F)(F)F)cc2)n1	1%	-17	?	2.1µM*	18µM*	-18
C=CCNC(=S)N1CCC2CC1c1c(Cl)cccc12 (centres undefined)	.	16	?	.	26µM*	.
CCOC(=O)c1ccccc1Nc1cc(C)nc2nc(-c3ccco3)nn12	4%	.	?	.	16µM*	?
COc1cccc(CNC(=O)CN2C(=O)CSc3ccc(S(=O)(=O)N(C)C)cc32)c1	0%	.	?	.	-29%	.
COc1ccc(/C=N/N(C(C)=O)c2nc(-c3ccc(C)cc3)cs2)cc1	-2%	?	-27%	3%	13µM*	2
CC1(Cc2ccccc2C#N)C(=O)Nc2ccc(-c3ccccc3)cc21 (centres undefined)	.	-18	?	.	?	.
C(=C\c1nc(N2CCCC2)c2ccccc2n1)/c1ccccc1	1%	-98*	?	-6%	?	-3
